Screening results from PubChem BioAssay.
tim23-1 inh – tim23-1 yeast growth inhibition. 330,000 compounds, 1.3% hits. S. cerevisiae tim23-1 growth, BacTiter-Glo luminescence, 24 h. inhibition, % at 20 µM;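 active means growth inhibition of the mutant yeast at or above 50%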;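 further: temperature-sensitive mutant grown at 25 °C; plate controls were DMSO-treated mutant yeast for no effect and medium wells lacking yeast for full effect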
NALP1 inh – inhibitors of NALP1 inflammasome in yeast; 280,000 compounds, 0.61% hits; AID 2071; inhibition, % at 10 µM; S. cerevisiae NALP1/ASC/caspase-1 growth, X-gal OD620, 72 h; in the data active means inhibition mostly above about 24%, no sharp cut-off; inactive means mostly below about 32%
NLRP3 yeast inh – NALP3 inhibition in yeast | Yeast reconstituted NLRP3/ASC/caspase-1, beta-gal luminescence, 24 h | inhibition, % at 10 µM | 330,000 compounds, 0.39% hits;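 active means inhibition of 50% or more; inactive means inhibition below 50%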;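 further: plate controls were induced DMSO wells for no effect and uninduced yeast grown without galactose for full effect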
TIM10 inh – TIM10 yeast growth inhibition. S. cerevisiae TIM10 strain growth, BacTiter-Glo luminescence, 24 h. inhibition, % at 10 µM. 330,000 compounds, 1.4% hits. AID 463195;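 active means inhibition of 40% or more at the single tested concentration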;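 further: wild-type TIM10 isogenic control strain grown at permissive 25 °C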
tim10-1 inh – tim10-1 yeast growth inhibition; 330,000 compounds, 2.2% hits; S. cerevisiae tim10-1 ts strain growth, BacTiter-Glo, 24 h; AID 463190; inhibition, % at 20 µM;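 active means inhibition of at least 40%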;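 further: mutant grown at 25 °C; 0% = DMSO wells with yeast and 100% = wells holding no yeast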
tim10-1 confirm – confirmation of tim10-1 mutant yeast growth inhibitors; 7,400 compounds, 56% hits; inhibition, % at 20 µM; shares compounds with tim10-1 inh; S. cerevisiae tim10-1 ts strain growth, BacTiter-Glo, 24 h; AID 463213;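 active means inhibition of yeast growth at or above a set limit in either of two repeat tests at 20 µM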;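 further: tim10-1 mutant grown at permissive 25 °C to find synthetic lethal compounds; 0% = DMSO yeast wells and 100% = medium wells without yeast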
tim10 confirm – TIM10 yeast growth inhibition, confirmed; shares compounds with TIM10 inh; 4,600 compounds, 63% hits; inhibition, % at 10 µM; AID 463215; S. cerevisiae tim10 strain growth, BacTiter-Glo luminescence, 24 h;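 active means inhibition of yeast growth at or above a set limit in either of two replicates at 10 µM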;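 further: this counterscreen used the strain with wild-type TIM10; 0% = yeast with DMSO and 100% = medium wells lacking yeast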
tim23-1 confirm – confirmation of tim23-1 mutant yeast growth inhibitors | shares compounds with tim23-1 inh | S. cerevisiae tim23-1 growth, BacTiter-Glo luminescence, 24 h | inhibition, % at 20 µM | 4,400 compounds, 83% hits | AID 463218;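 active means inhibition above about 39% in either of two replicate wells at 20 µM, limit read from the data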;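 further: temperature-sensitive tim23-1 mutant grown at 25 °C; 0% = DMSO wells with yeast and 100% = medium wells without yeast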
Starred values were filed as active, the others as inactive; · = no result given. A selection: hits, their analogues and other compounds. The true share with any hit is near 4.1%.

SMILES	tim23-1 inh	NALP1 inh	NLRP3 yeast inh	TIM10 inh	tim10-1 inh	tim10-1 confirm	tim10 confirm	tim23-1 confirm
Cn1c(/C=C/c2cccc(Br)c2)nc2ccccc2c1=O	63*	16	48	22	57*	55*	·	59*
CCN1/C(=C/c2ccc3ccccc3[n+]2CCCS(=O)(=O)[O-])C=Cc2cc(C)ccc21	·	1	·	·	·	·	·	·
O=C(COC(=O)/C=C/c1ccc(OC(F)F)cc1)Nc1cccc(S(=O)(=O)N2CCOCC2)c1	1	·	25	1	2	·	·	·
O=C(Nc1ccccc1O)c1ccccc1O	1	15	7	14	-7	·	·	·
Cc1cccc(-n2c(-c3ccc(Br)o3)n[nH]c2=S)c1	19	·	12	25	18	·	·	·
O=C(NC1CCCCCC1)c1ccc([N+](=O)[O-])s1	63*	·	27	29	57*	50*	·	48*
Clc1cccc(Cl)c1Cn1cnc2c(N3CCCCCC3)ncnc21	50*	-6	7	41*	44*	29	28*	47*
NNc1nc(-c2ccccc2)cc(-c2ccccc2O)n1	55*	0	40	48*	44*	47*	42*	59*
COc1ccc(-c2nnnn2C)cc1S(=O)(=O)Nc1ccc(C)cc1C	1	5	3	-9	-7	·	·	·
Cn1c(=O)n(C)c2cc([N+](=O)[O-])c(N3CCN(S(=O)(=O)c4ccc5ccccc5c4)CC3)cc21	26	32	17	18	21	·	·	·
CCc1c(C)sc(NC(=O)c2cc(C)on2)c1C#N	28	15	35	20	22	·	·	·
CCCCn1c(N)c(N(CC)C(=O)c2cc(CC)c(C)s2)c(=O)[nH]c1=O	-10	·	29	-3	-9	·	·	·
COc1ccc2c(c1)sc1nc(-c3ccccc3)cn12	60*	13	36	-1	40*	19	·	67*
COc1ccc(C(C(=O)NC2CCCCC2)N(C(=O)CCl)c2ccc(Cl)cc2)cc1 (stereo unspecified)	17	16	1	19	21	·	·	·
CC12CCC(C(=O)N(CC(=O)O)C1=O)C2(C)C (stereo unspecified)	-1	4	12	8	-11	·	·	·
O=C(/C=C/c1cccc(Cl)c1)c1ccc([N+](=O)[O-])o1	95*	·	43	96*	94*	96*	99*	99*
CC(=C/c1ccccc1)/C=N/N1CCN(Cc2ccc(C)cc2)CC1	8	-3	19	4	-46	·	·	·
COc1ccc(/C=C2\CCc3ccccc3C2=O)cc1O	65*	6	36	45*	54*	41*	42*	59*
N/C(=N\OC(=O)CCC1CCCCC1)c1ccc([N+](=O)[O-])cc1	67*	24	-8	60*	83*	79*	51*	70*
CCn1c(/C=C2/C(=O)N(C)c3ccccc32)nc2ccccc2c1=O	54*	8	24	37	50*	32*	·	58*
CCN(CC)/C(Sc1ccccc1)=C(\C(Cl)=C(Cl)Cl)[N+](=O)[O-]	51*	-2	1	46*	44*	35*	19	51*
COC(=O)c1ccccc1NC(=S)NC(=O)c1ccc2c(c1)OCO2	72*	-10	2	62*	63*	41*	45*	39*
CCN(CC)c1ccc(NC(=O)c2cc(Cl)ccc2OC)cc1	50*	5	22	26	43*	32*	·	44*
COc1cccc(C(c2c(C)[nH]n(-c3ccccc3)c2=O)c2c(C)[nH]n(-c3ccccc3)c2=O)c1OC	63*	6	-27	32	52*	33*	·	55*
CCCc1cc(=O)oc2c(C)c(OCC(=O)Nc3cccnc3)ccc12	-6	9	24	-15	5	·	·	·
SMILES	tim23-1 inh	NALP1 inh	NLRP3 yeast inh	TIM10 inh	tim10-1 inh	tim10-1 confirm	tim10 confirm	tim23-1 confirm
Cc1noc2ncnc(Sc3ccc(Cl)cc3)c12	58*	26	37	31	51*	57*	·	49*
COc1ccccc1C/C(N)=N/OC(=O)COc1cccc2ccccc12	65*	9	21	74*	58*	64*	62*	73*
Cc1cccc[n+]1CCCCCCCCCC[n+]1ccccc1C	50	5	14	46*	52*	70*	47*	·
CN(C)CCCN(C(=O)c1cccs1)c1nc2cc3c(cc2s1)OCO3	13	8	17	11	19	·	·	·
CCN(CC)CCCNc1nc(SC)nc2sc3c(c12)CCN(C)C3	·	7	·	·	·	·	·	·
CC(C)(C)c1cc(-c2nc(N)nc(N)n2)cc(C(C)(C)C)c1	64*	17	12	42*	51*	49*	-11	61*
CC1C/C(=C/c2ccco2)C(=O)/C(=C/c2ccco2)C1 (stereo unspecified)	54*	26	3	34	54*	32*	·	43*
O=C(Nc1nccc(-c2cccs2)n1)c1ccccc1Cl	4	1	-4	7	16	·	·	·
CS(=O)(=O)c1ccc2nc(NC(=O)c3cccs3)sc2c1	60*	30	-2	31	44*	41*	·	54*
CCSc1nc2sc3c(c2c(=O)n1-c1ccccc1)CCN(C(C)C)C3	-16	18	40	-53	-33	·	·	·
O=C1N/C(=N\N=C\c2cccs2)SC1Cc1cccc(Cl)c1Cl (stereo unspecified)	6	13	11	15	6	·	·	·
COc1cc2cc(C(=O)N3CCN(Cc4ccc5c(c4)OCO5)CC3)[nH]c2cc1OC	4	21	-9	12	10	·	·	·
CN(/N=C/c1ccc(O)cc1O)c1ncc(C(F)(F)F)cc1Cl	62*	7	32	11	45*	25	·	56*
Cc1ccc(C(=O)Oc2oc(-c3ccccc3)nc2C=Nc2ccc(N(C)C)cc2)cc1	19	-2	18	3	26	·	·	·
O=C(ONC1=NCCCCC1)c1c(F)cccc1F	53*	36	7	44*	51*	45*	33*	59*
O=C1Cc2cc(S(=O)(=O)Nc3ccc(N4CCOCC4)cc3)ccc2N1	-7	·	8	0	-17	·	·	·
O=C(CCC(=O)Nc1ccc(Cl)cc1Cl)N/N=C/c1ccc([N+](=O)[O-])o1	92*	-11	15	45*	64*	43*	51*	88*
C[C@@H]1CN([C@H](C)CO)C(=O)Cc2cc(NS(=O)(=O)c3cn(C)cn3)ccc2O[C@H]1CN(C)S(=O)(=O)c1ccc(Cl)cc1	10	·	4	7	3	·	·	·
CCOC(=O)Cc1cc(=O)[nH]c(/N=C(\N)Nc2ccc(C)cc2C)n1	-4	35	-3	5	24	·	·	·
CN(C)c1ccc(C(=O)/C=C/c2ccc(Br)cc2)cc1	29	24	32	14	26	·	·	·
Cc1ccccc1-c1cc(C(=O)Nc2sc(C)c(C)c2C(N)=O)c2ccccc2n1	54*	4	24	31	42*	31*	·	42*
O=C(Cn1cnc([N+](=O)[O-])n1)NC1CC1	-3	18	8	-6	-16	·	·	·
